Screens: PubChem BioAssay, National Center for Advancing Translational Sciences (NCATS)
Pf growth 48h: inhibits P. falciparum growth in the first generation, 48 h. 5.9% of 310,000 active. Potency, µM (top dose mostly 28.7 µM), without a hit: top-dose activity change, negative = inhibition, usual class: inhibitors. P. falciparum luciferase growth in erythrocytes, 48 h; note: potency is the fitted concentration of half-maximal effect; % is set by controls: 0 for no effect and ±100 for the full control effect
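Read-out is firefly luciferase luminescence from an integrated reporter in P. falciparum, so falling signal marks reduced parasite growth. Infected erythrocytes were at 2% hematocrit and 0.1% parasitemia (final) in Albumax-supplemented RPMI 1640.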
LmPK inhibitor: blocks Leishmania mexicana pyruvate kinase activity; Q27686; purified LmPK, Kinase-Glo ATP luminescence, 1 h; Potency, µM (highest dose often 57.5 µM), for inactives: at the highest dose activity change, negative = inhibition, most hits filed as inhibitors; 0.37% of 290,000 active; note: potency is the fitted concentration of half-maximal effect; % is set by controls: 0 for no effect and ±100 for the full control effect
Target sequence (Q27686 whole entry, looked up): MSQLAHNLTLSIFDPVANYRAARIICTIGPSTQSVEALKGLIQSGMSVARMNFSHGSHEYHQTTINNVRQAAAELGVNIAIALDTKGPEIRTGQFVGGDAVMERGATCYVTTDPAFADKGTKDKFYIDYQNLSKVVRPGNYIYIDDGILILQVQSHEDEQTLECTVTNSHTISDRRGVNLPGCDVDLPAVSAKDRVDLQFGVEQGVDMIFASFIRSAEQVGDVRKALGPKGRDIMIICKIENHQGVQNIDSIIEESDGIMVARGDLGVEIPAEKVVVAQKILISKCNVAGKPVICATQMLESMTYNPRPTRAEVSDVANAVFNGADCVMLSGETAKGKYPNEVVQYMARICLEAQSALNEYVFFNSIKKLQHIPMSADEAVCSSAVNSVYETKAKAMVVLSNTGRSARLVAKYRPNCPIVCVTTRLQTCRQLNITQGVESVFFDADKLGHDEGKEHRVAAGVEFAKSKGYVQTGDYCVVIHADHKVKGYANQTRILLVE
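qHTS format; LmPK 0.1 nM; substrates PEP 0.5 mM and ADP 0.1 mM. One-hour room-temperature incubation, then coupled luciferase luminescence; 0.5 nM enzyme wells mark activation.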
Shiga toxin inh: blocks Shiga toxin action in Vero cells; Vero cells, Shiga toxin protein synthesis inhibition reporter; inhibition, % at 38.7 µM; 9.2% of 290,000 active; AID 2315; in the data active = inhibition mostly above about 28%, no sharp cut-off; inactive = mostly below about 43%; note: 0% is about no effect
Cycloheximide cs: counter-screen hit for Shiga toxin inhibitors, cycloheximide. 12% of 300,000 active. max response, %. cell reporter, cycloheximide protein synthesis inhibition counterscreen. AID 2314; in the data active = max response mostly above about 13%, no sharp cut-off; inactive = mostly below about 14%; note: read at 38.3 µM for the half of the compounds with a filed dose; 0% is about no effect
Pf growth 96h: inhibits malaria parasite growth, 96 h; P. falciparum luciferase reporter growth, 96 h; Potency, µM (highest dose often 28.7 µM), for inactives: at the highest dose activity change, negative = inhibition, most hits filed as inhibitors; 6.9% of 320,000 active; note: potency is the fitted concentration of half-maximal effect; % is set by controls: 0 for no effect and ±100 for the full control effect
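Cell-based qHTS: luciferase-tagged P. falciparum in erythrocytes (2% hematocrit, 0.05% parasitemia final) incubated with compounds for 96 hours, 37 C, 5% CO2; luciferase detection reagent then added and luminescence measured.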
Active calls of the source: *; i = inactive; ? = inconclusive; · = not tested or not shown; [ ] = another dose, or the depositor's remark. Most compounds without a hit are left out; they make up all but 22% or so of the library. Unless noted, calls come from the whole dose curve; as a rule, active = well fitted inhibition curve with a large enough effect; inconclusive = small, poorly fitted or top-dose-only effect, or another doubt; inactive = no such curve, though single readings can be large or run the other way.

SMILES	Pf growth 48h	LmPK inhibitor	Shiga toxin inh	Cycloheximide cs	Pf growth 96h
COc1cccc(CN(C)C(=O)C(CCSC)NS(=O)(=O)c2ccc3c(c2)OCCO3)c1OC (configuration not stated)	12µM*	·	·	·	?
CCNC(=S)N/N=C/c1cccs1	·	7%	-5	1	4.7µM*
CC(=O)c1ccc(OC(=O)/C=C/c2ccccc2)cc1	20%	1%	10	-2	10µM*
O=C(NCC1(c2ccccc2)CCCC1)C(=O)N1CCOCC1	-19%	0%	37	6	?
CCN(CC)C(=O)c1cc([N+](=O)[O-])cc2c1-c1ccc([N+](=O)[O-])cc1C2=C(C#N)C#N	15µM*	-1%	9	-2	?
Cc1ccc(-c2cc(=O)c3cc(Cl)ccc3[nH]2)cc1	122%	-4%	39*	26*	19%
CSc1nc2ccccc2n1C(=O)NC1CCCCC1	20%	-1%	76	16	·
COc1cccc(CN(C(=O)c2ccco2)C(C(=O)NC2CCCC2)c2cccnc2)c1 (configuration not stated)	-6%	2%	13	-3	7%
Cc1ccc(-c2cc(C(F)F)n3ncc(C(=O)N4CCCc5ccccc54)c3n2)cc1	?	8%	-1	-1	94%
Cc1cc(C)nc(-n2nc(C)cc2NC(=O)CN2CCC(C)CC2)n1	?	5%	12	-3	2.3µM*
COc1ccc(CC(=O)NCC2CCCN(Cc3ccc(OC)cc3F)C2)cc1 (configuration not stated)	-1%	-3%	-9	0	9.3µM*
CCN(CC)S(=O)(=O)c1cccc(N2CC(O)=C(c3ccccc3)C2=N)c1	2.6µM*	-5%	17	0	2.6µM*
CN(C)c1ccnc(NCc2ccccc2)c1C#N	9%	-3%	55*	30*	·
Cc1ccsc1/C=N/n1c(-c2ccccc2)n[nH]c1=S	10%	-11%	-9	1	?
Nc1ccccc1S(N)(=O)=O	2%	·	·	·	4%
O=C(NCC1CCCO1)c1sc2ccccc2c1Cl (configuration not stated)	187%	-9%	73*	41*	?
COc1ccc(C2=NN(C(=O)/C=C/c3ccccc3)C(c3ccccc3)C2)c(OC(C)=O)c1 (configuration not stated)	13µM*	7%	-3	5	?
CCN(CC)CCN(Cc1cc2cc3c(cc2[nH]c1=O)OCO3)C(=S)NCC1CCCO1 (configuration not stated)	-11%	0%	9	-3	15µM*
Cc1cccc(OCCCC(=O)NNC(=O)CCN2CCN(c3ccccc3)CC2)c1	?	·	·	·	4%
CCOc1ccc(/C=C\C(C)=N\O)cc1	218%	?	97*	38*	i
CC(=O)c1ccc(Nc2ccc(-c3ccccc3F)nn2)cc1	i	-10%	92	43*	5%
O=C(NC(=S)Nc1ccc(S(=O)(=O)Nc2nccs2)cc1)c1ccccc1	-17%	4%	-3	6	13µM*
CC(C)CCn1c(N)c(C(=O)NCc2cccs2)c2nc3ccccc3nc21	0.83µM*	3%	3	5	?
COc1cccc(C(=O)Nc2nnc(-c3ccc(F)cc3)o2)c1	?	5%	-3	1	-5%
CC(C)c1ccc(N(CC(=O)NC2CCCC2)C(=O)CCC(=O)Nc2nccs2)cc1	?	9%	-10	-7	?
SMILES	Pf growth 48h	LmPK inhibitor	Shiga toxin inh	Cycloheximide cs	Pf growth 96h
COP(=O)(OC)C(Nc1ccc(Cl)cc1)c1ccccc1 (configuration not stated)	0%	-2%	·	-2	0%
CC(=O)Nc1cccc2c1Cc1ccccc1-2	60%	-3%	64	41*	32%
CN1CCN(C(=O)C2CCC(=O)N(Cc3cccc(C(F)(F)F)c3)C2)CC1 (configuration not stated)	3%	-7%	-17	4	-21%
Cc1ccc(C(=O)Nc2ccc(O)c(C(=O)O)c2)o1	-6%	-28%	-7	-2	·
O=C1COc2ccc(C(=O)COC(=O)c3ccco3)cc2N1	?	-2%	42*	27*	56%
O=S(=O)([N-]c1nc2ccccc2nc1-[n+]1ccc(CCCc2ccccc2)cc1)c1cccs1	7.4µM*	-3%	7	5	5.2µM*
CCCCc1ccc(S(=O)(=O)N2CCN(C(=O)c3ccco3)CC2)cc1	-9%	1%	-4	-3	?
O=C(Nc1cccc2ccccc12)c1ccc([N+](=O)[O-])o1	?	1%	31*	31*	5.2µM*
CN(CC(=O)Nc1cccc(S(=O)(=O)NC2=NCCC2)c1)Cc1ccccc1Cl	-26%	·	·	·	?
Cc1cc(Oc2ccccc2)nc(-c2ccccc2)n1	44%	-2%	20	27*	-1%
COc1ccc(/C=N\NC(=O)CNC(=O)C2COc3ccccc3O2)cc1[N+](=O)[O-] (configuration not stated)	14%	3%	-8	-4	5%
Cc1cc2nc3c(=O)[nH]c(=O)nc-3n(C)c2cc1C=O	·	·	-17	-13	·
COCCn1c(=S)[nH]c2cc(C(=O)N(CCO)Cc3ccccc3)ccc2c1=O	-16%	0%	5	-6	?
O/N=C/c1cc(Br)ccc1OCc1cccc(F)c1	46%	1%	93	26*	118%
CCCCC(=O)NC(=S)Nc1cccc(NC(=O)c2ccco2)c1	13%	1%	-12	-1	0%
Cc1cccn2c(=O)c(C=O)c(N3CCN(c4ccc(F)cc4)CC3)nc12	37%	0%	-5	5	-3%[5.75 µM]
CC(=O)c1cccc(NC(=O)N2CCCC2C(=O)NCc2ccc3c(c2)OCO3)c1 (configuration not stated)	?	11%	-8	-2	13µM*
O=C(O)CCCN1C(=O)C(=O)/C(=C(/O)c2ccc(Cl)cc2)C1c1ccccc1 (configuration not stated)	44%	8%	28	-3	63%
COc1ccc(-c2cccc(C3CC=CC4C3C(=O)N(Cc3ccccc3)C4c3cc(C)ccc3F)c2)cc1 (configuration not stated)	6.6µM*	0%	4	-2	6.6µM*
COc1ccc(/C=C/C(=O)N2CCN(c3ccccn3)CC2)c(OC)c1OC	-31%	0%	-8	-5	?
COc1ccccc1N1Cc2ccccc2C1	13µM*	-6%	4	21*	?
O=C(Nc1ccccc1Cl)N1CCSc2ccccc21	1.5µM*	6%	28	2	-11%
